Binding signal data for 42 sequences are collected here from PMC10726135, “HNF4α isoforms regulate the circadian balance between carbohydrate and lipid metabolism in the liver”.

Over roughly 18,000 sequences, “log2 normalized intensity” has its median near 0.36; the highest 2% begin near 7.3. The sample as a whole holds a higher share of the highest values than the screen did.

In the test the target is T1, HNF4alpha8 (COS-7 nuclear extract) (Homo sapiens, UniProt P41235-5 1-452).
T1 sequence: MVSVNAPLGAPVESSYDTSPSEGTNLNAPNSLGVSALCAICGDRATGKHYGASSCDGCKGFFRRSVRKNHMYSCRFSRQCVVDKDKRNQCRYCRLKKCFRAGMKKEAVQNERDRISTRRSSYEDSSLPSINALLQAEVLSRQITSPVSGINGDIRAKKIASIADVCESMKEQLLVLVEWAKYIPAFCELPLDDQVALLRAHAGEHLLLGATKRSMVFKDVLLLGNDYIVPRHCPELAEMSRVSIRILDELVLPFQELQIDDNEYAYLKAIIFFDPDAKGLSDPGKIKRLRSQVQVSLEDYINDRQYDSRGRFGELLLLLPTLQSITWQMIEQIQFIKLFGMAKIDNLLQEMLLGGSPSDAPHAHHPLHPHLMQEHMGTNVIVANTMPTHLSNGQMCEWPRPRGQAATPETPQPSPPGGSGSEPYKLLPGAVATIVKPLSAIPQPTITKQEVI
The test can be described thus: protein-binding microarray; COS-7 nuclear extract on double-stranded Agilent 4x180k PBM; binding buffer, salt, pH and temperature not given in the material; high values mean tight binding. The following applies: chain copies: 2; label: 3' end of strand 1 on the slide; dsDNA, one strand shown. Summed up:
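Binding signal is the background-corrected, normalized gProcessedSignal calculated by Agilent software. It was measured by applying nuclear extracts of COS-7 cells transiently transfected with a human HNF4α isoform expression vector to a custom Agilent SurePrint G3 4x180k array of ~44,000 double-stranded ~60-nt test sequences in quadruplicate, then imaging bound HNF4α on an Agilent G2565CA scanner at 2-µm resolution.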
“TAAGTCACTGGGCTGATGACCTTTGACTGAGCCTAGGGAGATTAGAGTATCGGTCGA”: the binding signal was 7.85 log2 normalized intensity.

With “ATTCCAGTGTTTCAAAGGAGTGTCTTTCTCGCCTAGGGAGATTAGAGTATCGGTCGA”, the binding signal was found to be 1.51 log2 normalized intensity.

For the sequence “GGAATGAGCAGGAACCTTGTGGTGGTGAAAGCCTAGGGAGATTAGAGTATCGGTCGA”, the binding signal was 0.216 log2 normalized intensity.

“TCTTAACATCAGAAGTTGGACTTTGTACATGCCTAGGGAGATTAGAGTATCGGTCGA”: the binding signal amounted to 9.76 log2 normalized intensity.

For “TGGGTGGGGGAAGTGTGGTCAAGGGTCAGTGCCTAGGGAGATTAGAGTATCGGTCGA”, the binding signal stood at 4.76 log2 normalized intensity.

For “GGCGCCGCTCTGAGTGACCTTTCACCCGCGGCCTAGGGAGATTAGAGTATCGGTCGA”, the binding signal was 7.77 log2 normalized intensity.

For the sequence “GGACAAAGTTCGTGGAAAGTGGAAGAATGGGCCTAGGGAGATTAGAGTATCGGTCGA”, the binding signal is 0.952 log2 normalized intensity.

“TTACTTTTGCAAGGTTTGTTCTTATCATGCGCCTAGGGAGATTAGAGTATCGGTCGA”: the binding signal was determined as 0.712 log2 normalized intensity.

Turning to “CTCTTTTACTGTACTTCTTTAGGACTGCTCGCCTAGGGAGATTAGAGTATCGGTCGA”, the binding signal was determined as 1.37 log2 normalized intensity.

For “ACCGACCTTTGGTTCCTGAACTCAAACCCCGCCTAGGGAGATTAGAGTATCGGTCGA”, the binding signal amounted to 3.35 log2 normalized intensity.

As to “ACAAGGAGTCTCCACTATGACCTGTGCTTTGCCTAGGGAGATTAGAGTATCGGTCGA”, the binding signal is 2.18 log2 normalized intensity.

Take “CATGGACTTTGAACCAAGATATGCTAACATGCCTAGGGAGATTAGAGTATCGGTCGA”: the binding signal was 5.27 log2 normalized intensity.

Turning to “CCTAAGCCTTATTATCTGCTTTTATGACCTGCCTAGGGAGATTAGAGTATCGGTCGA”, the binding signal is 3.51 log2 normalized intensity.

As for “CTGGATGACCTTTGTCCTGGCACAACTGGAGCCTAGGGAGATTAGAGTATCGGTCGA”, the binding signal was determined as 6.78 log2 normalized intensity.

Turning to “CTTATAAATCTTCAACTGGAGGATAAAGTTGCCTAGGGAGATTAGAGTATCGGTCGA”, the binding signal worked out at 1.09 log2 normalized intensity.

In the case of “CCTCCTGCTTAGCGGCCTTCCCCTTTTTCTGCCTAGGGAGATTAGAGTATCGGTCGA”, the binding signal was 1.99 log2 normalized intensity.

With “AGCGATCATGGGTGACCCGTTAAGAATGAGGCCTAGGGAGATTAGAGTATCGGTCGA”, the binding signal stood at 1.24 log2 normalized intensity.

In the case of “ATACAGAATCAATGCCTGATTCCAAAGTCCGCCTAGGGAGATTAGAGTATCGGTCGA”, the binding signal came to 6.36 log2 normalized intensity.

Take “AAAGGCCTTTGAAGCTTGAAGGAGTATATGGCCTAGGGAGATTAGAGTATCGGTCGA”: the binding signal is 0.256 log2 normalized intensity.

On to “AGGTGCAAAGTACATATTTACTTACCTTTTGCCTAGGGAGATTAGAGTATCGGTCGA”, for which the binding signal is 3.68 log2 normalized intensity.

Turning to “AAAGTCCATATTCTTTGTTTGGATGCCAAAGCCTAGGGAGATTAGAGTATCGGTCGA”, the binding signal stood at 2.25 log2 normalized intensity.

“TTCCCTACCCCCTGGGAGTAACCTGCTTGTGCCTAGGGAGATTAGAGTATCGGTCGA”: the binding signal came to 2.25 log2 normalized intensity.

In the case of “AACTGACACTTGTTTGAATTGTGATAATAAGCCTAGGGAGATTAGAGTATCGGTCGA”, the binding signal stood at 1.04 log2 normalized intensity.

Take “CTCTGTATTGTAAAAGAAAGTGAGCAGGCAGCCTAGGGAGATTAGAGTATCGGTCGA”: the binding signal worked out at -0.689 log2 normalized intensity.

In the case of “CATGTGGTCCTAAGACTAACCTTTGACCATGCCTAGGGAGATTAGAGTATCGGTCGA”, the binding signal is 8.37 log2 normalized intensity.

For “AGTGCCATGTAATCAAACTGAACTTTGAAAGCCTAGGGAGATTAGAGTATCGGTCGA”, the binding signal was found to be 4.48 log2 normalized intensity.

Take “TCCTCAGGGAATTTCTAGGTTTGATCTTTGGCCTAGGGAGATTAGAGTATCGGTCGA”: the binding signal was 3.49 log2 normalized intensity.

On to “TTGAACCTTGGGTCTGTAATCTCACAACTCGCCTAGGGAGATTAGAGTATCGGTCGA”, for which the binding signal worked out at 1.98 log2 normalized intensity.

“CTCACCAGTGGGCCCAGAGCACAACCTTTGGCCTAGGGAGATTAGAGTATCGGTCGA”: the binding signal was 1.42 log2 normalized intensity.

With “TGAAGCGACCCCTCGAGGCAACCTTTGACCGCCTAGGGAGATTAGAGTATCGGTCGA”, the binding signal is 9.25 log2 normalized intensity.

In the case of “CTTCTTTGCTTAAGCATAGCAAAAGTGACCGCCTAGGGAGATTAGAGTATCGGTCGA”, the binding signal was 3.13 log2 normalized intensity.

Consider “ATATCTGCCTCAGTAGTAGTGAAAAATGAAGCCTAGGGAGATTAGAGTATCGGTCGA”, for which the binding signal is 0.637 log2 normalized intensity.

Consider “GGACTTTGGTGTCTGACAGATAAGATTTGGGCCTAGGGAGATTAGAGTATCGGTCGA”, for which the binding signal was determined as 2.62 log2 normalized intensity.

Take “AGCAATACATTGAACTTTGAACACCTCTTCGCCTAGGGAGATTAGAGTATCGGTCGA”: the binding signal worked out at 6.54 log2 normalized intensity.

Consider “ATGTTAGTCTTGAGTCCCAAAGTCCAAAGGGCCTAGGGAGATTAGAGTATCGGTCGA”, for which the binding signal is 6.25 log2 normalized intensity.

In the case of “GGTACTGGAAACTGGGCAAGGTCCATTACGGCCTAGGGAGATTAGAGTATCGGTCGA”, the binding signal worked out at 3.56 log2 normalized intensity.

In the case of “CAAAACTTTAGGACTTTGAACCTTGGGTCTGCCTAGGGAGATTAGAGTATCGGTCGA”, the binding signal was determined as 7.83 log2 normalized intensity.

Regarding “GGAGGGAACAGCAAGACTTTGGCCCTGCAGGCCTAGGGAGATTAGAGTATCGGTCGA”, the binding signal amounted to 0.278 log2 normalized intensity.

As for “TGACCTGGTACTATGACCTTTCACCTTTTAGCCTAGGGAGATTAGAGTATCGGTCGA”, the binding signal came out at 7.78 log2 normalized intensity.

On to “GGACTAAGAATTGCTCAACCTGGACCTCATGCCTAGGGAGATTAGAGTATCGGTCGA”, for which the binding signal stood at 1.89 log2 normalized intensity.

In the case of “CGGTCAGCTGCTTGACTTAGTACATGGCCTGCCTAGGGAGATTAGAGTATCGGTCGA”, the binding signal amounted to 0.903 log2 normalized intensity.

As for “GGAATGTCTGACCAACCTGTCCAAAGGTCAGCCTAGGGAGATTAGAGTATCGGTCGA”, the binding signal came to 8.5 log2 normalized intensity.
